HCV inh – qHTS Assay for Inhibitors of Hepatitis C Virus (HCV); AID 651820, 2012; Potency, µM (top dose mostly 41.8 µM), for the others: at the highest dose activity change, negative = inhibition, hits mostly inhibitors; 340,000 tested, 3.4% active; Huh7.5.1 HCVcc-Cre infection, luciferase reporter, 44 h; note: potency is the fitted concentration of half-maximal effect
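After 44 h co-culture of compound, cells and HCVcc-Cre (~0.5 moi), substrate is added for 15 min at room temperature and luciferase measured over 15 sec. Cells were seeded at 1,000/well and pre-cultured 4 h.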
Vaccinia mCherry – qHTS for Stage-Specific Inhibitors of Vaccinia Orthopoxvirus: mCherry Reporter Primary qHTS; Vaccinia virus mCherry reporter infection, fluorescence; Potency, µM (series often up to 36.5 µM), for inactives: at the top dose activity change, negative = inhibition, most hits filed as inhibitors; 310,000 tested, 0.63% active; calls by dose curve; tested in A549 cells; note: potency is the fitted concentration of half-maximal effect; nearly all actives have a fitted effect of over 35% in size
Sm TGR inh – qHTS Assay for the Inhibitors of Schistosoma Mansoni Peroxiredoxins; purified TGR, DTNB reduction, TNB absorbance 405 nm; Potency, µM (doses to about 114 µM), without a hit: top-dose activity change, negative = inhibition, usual class: inhibitors; 360,000 tested, 3% active; AID 485364, 2010; note: potency is the fitted concentration of half-maximal effect; nearly all actives have a fitted effect of over 60% in size
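First, TGR (20 nM dispensed) and NADPH were mixed with compound. Second, a 15 min room-temperature incubation followed. Third, further NADPH and then DTNB were added to start the reaction. Finally, TNB absorbance was monitored kinetically.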
HCMV antiviral – qHTS Assay for inhibitors of the human cytomegalovirus (HCMV); activity change, negative = inhibition, % at 57.5 µM; AID 1259415, 2018; HFF cells, HCMV-luciferase reporter, 72 h; active compounds read low; 410,000 tested, 4.5% active; in the data active = activity change below about -60%; inconclusive = no clear call, values can overlap the other calls; inactive = above about -39%
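Inhibition of viral replication was scored as loss of reporter luminescence in HFFs infected with HCMV-luciferase (MOI 1 PFU/cell) for 72 h; compounds tested at 2 doses, normalized to buffer and Salinomycin controls.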
Vaccinia Venus – qHTS for Stage-Specific Inhibitors of Vaccinia Orthopoxvirus: Venus Reporter Primary qHTS | Vaccinia virus Venus reporter expression, fluorescence | Potency, µM (doses to about 36.5 µM), for inactives: at the top dose activity change, negative = inhibition, actives largely listed as inhibitors | 330,000 tested, 0.46% active; calls by dose curve; tested in A549 cells; note: potency is the fitted concentration of half-maximal effect; nearly all actives have a fitted effect of over 30% in size
FMDV inh – High Throughput Screening for Foot and Mouth Disease Virus Antivirals; FMDV antiviral cell-based qHTS; Potency, µM (titrated, usually from 57.9 µM), for inactives: at the top dose activity change, negative = inhibition, usual class: inhibitors; AID 1159524, 2015; 410,000 tested, 1.2% active; calls by dose curve; tested in HEK293T cells; note: read-out not given here; potency is the fitted concentration of half-maximal effect; nearly all actives have a fitted effect of over 45% in size
* hit, by the source's call; i = inactive; ? = inconclusive; / = not tested or not shown; [ ] = dose if it differs, or a comment. The list is not random: actives were taken first. Their share in the collection is about 9.3%. Unless noted, calls come from the whole dose curve; as a rule, active = well fitted curve in the direction sought with a large enough effect; inconclusive = small, poorly fitted or top-dose-only effect, or another doubt; inactive = no such curve, though single readings can be large; an effect the other way counts as inactive or inconclusive. % is set by controls: 0 for no effect and ±100 for the full control effect.

SMILES	HCV inh	Vaccinia mCherry	Sm TGR inh	HCMV antiviral	Vaccinia Venus	FMDV inh
COc1ccc(-n2nc3c(N4CCCC(C(=O)NCc5ccccc5C)C4)nnc(C)c3c2C)cc1 (configuration not stated)	/	?	-20%	-99*	?	-26%
COc1ccccc1CCNC(=O)CSc1ccc(-c2ccco2)nn1	-13%	-9%	3.5µM*	21	-8%	-13%
CCC1=Nc2cc(C(=O)NCc3ccco3)ccc2Sc2ccc(C)cc21	?	i	-29%	-75*	?	-22%
Cc1ccc(N2CCN(C(=O)c3cc(-c4ccc(F)cc4)[nH]c3C)CC2C)cc1 (configuration not stated)	11µM*	10µM*	-12%	-8	?	-24%
CCOC(=O)c1cccc2c1-c1ccccc1/C2=N/O	-34%	?	9%	-71*	?	/
O=C(Nc1nnc(-c2ccccc2Cl)s1)c1ccccc1F	7%	/	28µM*	13	/	47%
O=C(CCl)N(c1ccccc1)c1c[nH]c2ccccc12	1.3µM*	?	3.2µM*	-103*	?	?
O=C(CCS(=O)(=O)c1ccc(F)cc1)Nc1nnc(-c2ccco2)o1	-22%	?	?	-31	?	-13%
O=C(NC(NNc1ccc([N+](=O)[O-])cc1)(C(F)(F)F)C(F)(F)F)c1ccccc1Cl	?	/	?	6	/	?
COc1ccc(NC(C)C(=O)N/N=C/c2ccc([N+](=O)[O-])s2)cc1 (configuration not stated)	?	8.9µM*	-31%	?	13µM*	-24%
COc1ccc(C(=O)C2CN(C)CC2c2ccc(Cl)cc2)cc1 (configuration not stated)	-22%	/	/	-2	/	-2%
CCOC(=O)COc1c(C(=O)OC)sc2ncccc12	14%	i	-2%	-23	-11%	-3%
CCCSc1nc(N)nc2c1ncn2C1OC(CO)C(O)C1O (configuration not stated)	4%	i	/	-70*	-14%	-2%
Cc1oc(-c2cccc(Cl)c2)nc1CN1CCC(C(=O)NCCCN2CC(C)CC(C)C2)CC1 (configuration not stated)	1.1µM*	/	-7%	/	/	-29%
CCc1cc2c(cc3c(=O)n(CC(=O)NCCOC)nc(CC)n32)s1	/	-19%	10%	39	-11%	-9%
CC(C)C[C@H]1C(=O)N2CCC[C@H]2[C@]2(O)O[C@](NC(=O)[C@@H]3C=C4c5cccc6[nH]cc(c56)C[C@H]4N(C)C3)(C(C)C)C(=O)N12	?	i	5.6µM*	/	3%	-19%
COCCn1c(SCC(=O)Nc2ccc(F)cc2)nc2c(oc3ccccc32)c1=O	-20%	i	-3%	-21	-5%	-4%
COc1ccccc1N1CCN(c2ncnc3c2nc2n3CCCC2)CC1	/	-15%	3%	-25	-15%	?
O=C(c1ccco1)n1c(=S)nc2ccccn21	-6%	/	50µM*	8	/	76%
O=C(NCC1CCCO1)c1cc2ccccc2cc1O (configuration not stated)	-8%	-18%	-18%	36	-15%	67%
On1nnc2ccccc21	5%	i	6%	0	10%	-3%
COCCn1c(N)c(C(=O)NCC2CCCO2)c2nc3ccccc3nc21 (configuration not stated)	-18%	-1%	12%	-11	-14%	-27%
Cc1ccc(Cn2ccc(-c3cnc(-c4ccccc4)s3)n2)cc1	?	/	0%	?	-20%	-27%
C[n+]1c2cc(N)ccc2cc2ccc(N)cc21	1.4µM*	5.6µM*	/	-99*	?	?
COc1ccc(-n2nc3c(N4CCC(C(=O)NCCc5ccccc5C)CC4)nnc(C)c3c2C)cc1	?	-1%	1%	/	-23%	-28%
SMILES	HCV inh	Vaccinia mCherry	Sm TGR inh	HCMV antiviral	Vaccinia Venus	FMDV inh
CC(C)OC(=O)c1cc(NC(=S)Nc2ccc([N+](=O)[O-])cc2)cc(C(=O)OC(C)C)c1	?	-8%	2%	-86*	-17%	?
CCC(CC)COC(=O)C(C#N)c1nc2ccccc2nc1N1CCOCC1 (configuration not stated)	-24%	/	10%	?	/	?
COc1cc(/C=C2\N=C3CCCCCN3C2=O)ccc1O	10%	-2%	56µM*	137	-8%	/
O=C(Nc1cc(Oc2ccccc2)cc([N+](=O)[O-])c1)C12CC3CC(C1)CC(n1cnc(Cl)n1)(C3)C2	10µM*	/	8%	47	/	-18%
O=[N+]([O-])c1cc(CN2CCCC2)c2cccnc2c1O	11%	-16%	-29%	/	-8%	-1%
COc1ccc(NC(=O)CSc2nc3c(oc4ccccc43)c(=O)n2Cc2ccco2)cc1Cl	/	-3%[7.34 µM]	2%	-98*	-8%[7.34 µM]	7%
CC(C)c1ccc(OCC(=O)Nc2ccccc2C(=O)N2CCOCC2)cc1	-27%	-8%	0%	/	-4%	-28%
CCOc1ccc(C)cc1S(=O)(=O)n1nc(C)cc1C	17%	i	2%	-19	-10%	-15%
COc1ccc(N2CCN(Cc3nc4c(c(=O)n(C)c(=O)n4C)n3C(C)C(C)=O)CC2)cc1 (configuration not stated)	-28%	-15%	6%	-12	-20%	-17%
CCOC(=O)C1(Cc2cccc(F)c2)CCN(C(=O)c2cscn2)CC1	3%	i	72%	-33	1%	11%
COc1ccc(-n2nc3c(N4CCC(C(=O)NCc5ccccc5C)CC4)nnc(C)c3c2C)cc1	11µM*	-12%	6%	?	?	-11%
Cc1c(C(=O)Nc2ccc(F)cc2)oc2ccc(S(=O)(=O)N3CCCCCC3)cc12	/	-26%	-3%	-31	-30%	28µM*
c1ccc(-c2nnc(SCc3nc4ccccc4[nH]3)n2Cc2ccco2)nc1	-22%	/	?	-64*	/	?
C=CCCC(=O)Nc1nc(C)c(-c2csc(Nc3cc(OC)ccc3OC)n2)s1	3.2µM*	?	-4%	-1	?	-20%
O=C(CN1C(=O)NC(c2ccccc2)(c2ccccc2)C1=O)N1CCCCC1	38%	i	/	43	2%	-1%
O=S(=O)(CCSc1nc2ccccc2s1)c1nc2ccccc2s1	?	/	0.1µM*	-85*	/	8.9µM*
CCC1=Nc2cc(C(=O)NC3CCC(C)CC3)ccc2Sc2ccc(C)cc21 (configuration not stated)	/	?	0%	-82*	?	-12%
CC(C)NC(=O)Cn1c(SCC(=O)NC2CCCC2)nc2ccccc21	6%	6%	1%	-12	0%	-6%
COc1cc(O)cc2c1C(=O)O[C@@H](C)CCCC(=O)CCCCC2	7%	/	-16%	?	/	-11%

High-throughput results (PubChem BioAssay)
